Assay [1] has as its system XIP peptide (Xip251-270) binding. Briefly: XIP fragment 251-270 binding compounds – biochemical, small-molecule microarray, fluorescence 635/667 nm, 0.1 µg/mL protein, primary screen (AID 1182). The note with it: fluorescent protein binding, 635 nm, higher = more signal, called active from +8 up or from −8 down.
The subject of the next assay is XIP peptide (Xip251-270). Briefly: compounds binding XIP fragment 251-270 – biochemical, small-molecule microarray, fluorescence 635/667 nm, 0.5 µg/mL protein, primary screen (AID 1183). The note with it: fluorescence 635 nm, higher = more signal.
Assay [2] in a line: blood-stage malaria parasite viability loss – strain 3D7, DAPI fluorescence, 100 nL, primary screen (AID 1184).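 Further: parasites grown inside human red blood cells in medium with human serum.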 The note with it: P. falciparum 3D7 growth, 3 d, higher = more signal.
Assay [3] concerns the target Homeobox protein Hox-A13 (Mus musculus) (UniProt Q62424). Briefly: disruptors of Hoxa13 oligonucleotide interaction – biochemical, fluorescence polarization, labeled oligonucleotide, primary screen (AID 1185). The note with it: Hoxa13:DNA binding, 15 min, higher = more signal, called active from +8 up or from −8 down.
Assay [4] is described as follows: blockers of DNA damage checkpoint Chk1 activation – imaging, HeLa, hydroxyurea, phospho-Chk1 antibody, percent positive cells, primary screen (AID 1186). The note with it: hydroxyurea-induced phospho-Chk1 immunofluorescence imaging, higher = more signal.
A short description of assay [5]: blockers of DNA damage checkpoint Chk1 activation – imaging, HeLa, hydroxyurea, phospho-Chk1 nuclear intensity, primary screen (AID 1187). The note with it: hydroxyurea-induced phospho-Chk1 immunofluorescence imaging, higher = more signal.

Calls of active or inactive are those of the source. Unless noted, how the calls were made is not given here.

Homeobox protein Hox-A13 (Mus musculus), sequence (Q62424 whole entry, looked up): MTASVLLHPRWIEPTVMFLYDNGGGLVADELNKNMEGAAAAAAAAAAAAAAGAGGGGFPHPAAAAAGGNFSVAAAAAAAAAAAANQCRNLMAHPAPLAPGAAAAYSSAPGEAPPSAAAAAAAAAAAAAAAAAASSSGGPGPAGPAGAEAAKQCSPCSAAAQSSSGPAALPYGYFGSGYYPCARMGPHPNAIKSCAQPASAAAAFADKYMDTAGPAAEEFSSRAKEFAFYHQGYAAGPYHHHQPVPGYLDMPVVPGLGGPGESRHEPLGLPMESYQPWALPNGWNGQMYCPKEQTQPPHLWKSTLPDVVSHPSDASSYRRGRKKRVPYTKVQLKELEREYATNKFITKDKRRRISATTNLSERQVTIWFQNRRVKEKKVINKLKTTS

In the case of `C=CCC(OC(C)=O)[C@@H]1[C@@H](N(Cc2ccc(-c3ccccc3)cc2)C(=O)Cc2ccc(OC)cc2)c2cc(OCCCO)ccc2N1C(=O)Cc1ccc(OC)cc1` (some centres not stated), the composite z-score was 0.497 (inactive) in assay [1] and -0.243 with XIP peptide (Xip251-270). Also, the z-score in assay [2] was -1.97; in assay [3], -2.75 (inactive); in assay [4], 0.684 (inactive); in assay [5], 0.763 (inactive).
Take `O=C1C2C=CC(C(O)C3CCCCC3)N(Nc3ccccc3F)C2C(=O)N1c1ccccc1` (configuration not stated): the values for the composite z-score (in assay [1]; with XIP peptide (Xip251-270)) were 0.352 (inactive) and 0.738, respectively. For the same molecule, the z-score was -0.193 in assay [2], 0.182 (inactive) in assay [3], 0.0253 (inactive) in assay [4] and 0.0942 (inactive) in assay [5].
Consider `COC(=O)[C@@]1(Cc2ccc(F)cc2)[C@H]2c3cc(C(=O)N4CCCC4)n(CCc4c[nH]c5cc(F)ccc45)c3C[C@H]2CN1C(=O)c1ccccc1`, for which the composite z-score was 0.0421 (inactive) in assay [1] and 0.684 in the assay with XIP peptide (Xip251-270). In addition, the z-score in assay [2] was -1.4; in assay [3], -2.5 (inactive); in assay [4], -0.332 (inactive); in assay [5], -0.589 (inactive).
Consider `COc1ccc(-c2cc3c(c(CCc4ccccc4)n2)[Si](C(C)C)(C(C)C)O[C@H]3c2ccccc2)cn1`, for which the values for the composite z-score (in assay [1]; with XIP peptide (Xip251-270)) were -0.269 (inactive) and -0.179, respectively. In addition, the z-score in assay [2] is -1.41; in assay [3], -1.35 (inactive); in assay [4] it was -0.0745 (inactive); in assay [5] it was -0.194 (inactive).
In the case of `O=C1C2C=CC(C(O)C(c3ccccc3)c3ccccc3)N(Nc3ccccc3F)C2C(=O)N1c1ccccc1` (configuration not stated), the composite z-score in assay [1] was 0.814 (inactive); in the assay on XIP peptide (Xip251-270), 0.768. In addition, the z-score is -0.373 in assay [2], -2.65 (inactive) in assay [3], 0.837 (inactive) in assay [4] and 0.29 (inactive) in assay [5].
Turning to `CC1CC/C=C\[C@H]2OC34C=CCN(C(C)C)C(=O)[C@H]3N(C(C)CO)C(=O)[C@@H]4C2C(=O)O1` (some centres not stated), the composite z-score is -0.275 (inactive) in assay [1] and 0.384 with XIP peptide (Xip251-270). The z-score in assay [2] was -0.577; in assay [3] it was -5.82 (inactive); in assay [4] it was -0.829 (inactive); in assay [5], -0.249 (inactive).
As to `CC1C2C(CCCO)=CC(C3C(=O)N(C(N)=O)C(=O)C23)N1Cc1cccc(OC(F)(F)F)c1` (configuration not stated), the composite z-score was 1.51 (inactive) in assay [1] and 0.256 in the assay on XIP peptide (Xip251-270). The z-score is -0.128 in assay [2], -7.99 (inactive) in assay [3], 0.37 (inactive) in assay [4] and 0.181 (inactive) in assay [5].
As to `COc1ccc([Si](C)(C)[C@H]2[C@H](CC(=O)N(CCO)Cc3ccccc3)O[C@@]3(C(=O)N(Cc4cccc(N5CCCCC5=O)c4)c4ccccc43)[C@@H]2C)cc1`, the composite z-score in assay [1] is 2.13 (inactive); with XIP peptide (Xip251-270), 0.587. Further, the z-score was -2.59 in assay [2], -0.38 (inactive) in assay [3], -0.929 (inactive) in assay [4] and -0.607 (inactive) in assay [5].
Regarding `O=C1O[C@@H](c2ccccc2)[C@@H](c2ccccc2)N2[C@@H](c3ccc(OCCO)cc3)[C@]3(C(=O)Nc4ccc(C#CC5=CCCCC5)cc43)[C@@H](C(=O)Nc3nc4ccccc4s3)[C@H]12`, the composite z-score in assay [1] is -0.487 (inactive); in the assay on XIP peptide (Xip251-270), 0.646. Besides, the z-score in assay [2] is -1.38; in assay [3], -15.3 (active); in assay [4], -0.176 (inactive); in assay [5], -0.282 (inactive).
`CC(C)Cc1ccc(CN2CC[C@@H](NC(=O)c3ccccc3)C2)cc1`: the composite z-score in assay [1] was 0.321 (inactive); with XIP peptide (Xip251-270), 0.447. Besides, the z-score in assay [2] is -1.68; in assay [3] it was -1.52 (inactive); in assay [4], -0.681 (inactive); in assay [5] it was -0.744 (inactive).
For `[N-]=[N+]=Nc1ccccc1C[C@]1(C(=O)N2CCCCC2)N=C(c2ccc(OCCCO)cc2)O[C@H]1c1ccccc1`, the composite z-score was 1.48 (inactive) in assay [1] and 0.758 in the assay with XIP peptide (Xip251-270). Also, the z-score is -2.34 in assay [2], -5.43 (inactive) in assay [3], -0.554 (inactive) in assay [4] and -0.78 (inactive) in assay [5].
`COCCCNC(=O)[C@]1(Cc2ccccc2CN=[N+]=[N-])N=C(c2ccc(OCCCO)cc2)O[C@@H]1c1ccccc1N=[N+]=[N-]`: the composite z-score in assay [1] is 0.228 (inactive); in the assay with XIP peptide (Xip251-270), -0.184. Besides, the z-score was -2.03 in assay [2], -0.994 (inactive) in assay [3], -0.364 (inactive) in assay [4] and -0.601 (inactive) in assay [5].
In the case of `C[C@@]1([C@@H](NS(=O)(=O)c2cccc3cccnc23)c2ccc(-c3ccccc3)cc2)C[C@H]1C1CCCCC1`, the composite z-score is 0.648 (inactive) in assay [1] and -0.209 in the assay on XIP peptide (Xip251-270). In addition, the z-score was -0.748 in assay [2], 2.32 (inactive) in assay [3], 1.42 (inactive) in assay [4] and 0.534 (inactive) in assay [5].
As for `COC(=O)[C@@]1(Cc2ccc(F)cc2)[C@H]2c3cc(C(=O)N(C)C)n(Cc4ccc(C(F)(F)F)nc4)c3C[C@H]2CN1C(=O)c1ccccc1`, the composite z-score was 0.338 (inactive) in assay [1] and 0.64 in the assay on XIP peptide (Xip251-270). Also, the z-score was -1.68 in assay [2], -3.87 (inactive) in assay [3], 0.93 (inactive) in assay [4] and 0.563 (inactive) in assay [5].
In the case of `C[N+](C)(C)CCCC[C@@H]1NC(=O)[C@H]2C[C@@H](C(=O)O)[C@@H](c3ccc(O)cc3)N2C1=O`, the composite z-score in assay [1] was 0.154 (inactive); with XIP peptide (Xip251-270), 0.274. Moreover, the z-score was 0.115 in assay [2], -1.42 (inactive) in assay [3], -0.349 (inactive) in assay [4] and -0.313 (inactive) in assay [5].
With `C=CCN1C(=O)[C@]2(O[C@H](CCO)[C@@H]([Si](C)(C)c3ccc(OC)cc3)[C@@H]2C)c2cc(N3C(=O)c4ccccc4Oc4ccccc43)ccc21`, the composite z-score in assay [1] is 0.297 (inactive); in the assay with XIP peptide (Xip251-270), 0.671. Further, the z-score in assay [2] is -2.42; in assay [3], -4.93 (inactive); in assay [4] it was -1.05 (inactive); in assay [5], -1.5 (inactive).
As to `Cc1ccc(S[C@]2(C(=O)NCC(C)C)CC(=O)N(C(C)C)[C@@H]2c2ccc(CO)cc2I)cc1`, the composite z-score in assay [1] is 0.708 (inactive); in the assay with XIP peptide (Xip251-270) it was 0.689. Besides, the z-score in assay [2] is -1.12; in assay [3], -2.86 (inactive); in assay [4], -0.187 (inactive); in assay [5] it was 0.023 (inactive).

These data come from PubChem BioAssay.
